# The source made the active and inactive calls. The calls were made as follows: active = hit-call score of the fitted dose curve at least 0.9, where 1 is the maximum; inactive = score below 0.9. Peptide text beside a SMILES is read from it.
# Assays:
# [1] = molecular target: Nuclear respiratory factor 1 (Homo sapiens) (UniProt Q16656); experiment: ATG_NRF1_CIS: Attagene CIS-FACTORIAL HepG2 Assay for human Nuclear Respiratory Factor 1 (NRF1) Orphan Gene (AID 2282987); conditions: HepG2 NRF1 cis-element reporter, Attagene multiplex; actives raise or lower the signal
# Method in brief: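 Multiplexed cis-reporter assay, HepG2 cells, 24 h treatment. Total RNA → oligo(dT) RT → PCR with reporter-specific primers → 6-FAM primer extension → HpaI cut → CE. Bidirectional fit vs DMSO.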
# [2] = ATG_NFI_CIS: Attagene CIS-FACTORIAL HepG2 Assay for human Nuclear Factor I (NFI) (AID 2282989); conditions: HepG2 cis-regulatory reporter, NFI response element transcription; actives raise or lower the signal
# Method in brief: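 Reporter transcripts were measured by RT-PCR with fluorescent primer extension and capillary electrophoresis 24 h post-treatment. HepG2 cells carried transiently transfected cis-regulated reporter constructs reporting endogenous factor activity; gain or loss fitted against DMSO baseline.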
# [3] = molecular target: Myc proto-oncogene protein (Homo sapiens) (UniProt P01106); experiment: ATG_Myc_CIS: Attagene CIS-FACTORIAL HepG2 Assay for human Myelocytomatosis (Myc) Proto-Oncogene Transcription Factor (AID 2282990); conditions: HepG2, Attagene cis-reporter transcription factor activity; actives raise or lower the signal
# Method in brief: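 Transiently transfected HepG2 cells bearing cis-promoter reporter units for endogenous transcription factors; 24 h exposure. Reporter mRNA measured by RT-PCR, 6-FAM primer extension, HpaI cut and capillary electrophoresis; bidirectional fit relative to DMSO.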
# [4] = ATG_NF_kB_CIS: Attagene CIS-FACTORIAL HepG2 Assay for human Nuclear Factor Kappa B (NF-kB) (AID 2282991); conditions: HepG2 Attagene cis-factorial NF-kB reporter mRNA; actives raise or lower the signal
# Method in brief: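 Transient MRTU transfection of human HepG2 liver cells → 24 h chemical exposure → total RNA, oligo(dT) RT → PCR, 6-FAM primer extension, HpaI digest 2 h 37 C → CE fragment analysis. Bidirectional fitting, DMSO negative control.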
# [5] = ATG_NRF2_ARE_CIS: Attagene CIS-FACTORIAL HepG2 Assay for human Nuclear Factor Erythroid 2 Related Factor 2 (NFR2) response to Antioxidant Response Elements (ARE) (AID 2282992); conditions: HepG2 Attagene ARE/NRF2 reporter, transcription factor activity; actives raise or lower the signal;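 as to AC50: reporter mRNA level measured by RT-PCR and capillary electrophoresis fluorescence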
# Method in brief: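 HepG2 cells transiently transfected with multiplexed cis-element reporter constructs, 24 h after chemical dosing; reporter mRNA quantified by RT-PCR, fluorescent primer extension, HpaI digestion and capillary electrophoresis. Bidirectional fit relative to DMSO.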
# [6] = molecular target: Cellular tumor antigen p53 (Homo sapiens) (UniProt P04637); experiment: ATG_p53_CIS: Attagene CIS-FACTORIAL HepG2 Assay for human p53 Transcription Factor (AID 2282994); conditions: HepG2 p53 cis-element reporter, Attagene mRNA; actives raise or lower the signal
# Method in brief: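 HepG2 cells transiently transfected with cis-regulated multiple reporter transcription units, dosed 24 h. Reporter mRNA measured by RT-PCR, 6-FAM primer extension, HpaI digestion and capillary electrophoresis; bidirectional fit relative to DMSO.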
# [7] = ATG_Oct_MLP_CIS: Attagene CIS-FACTORIAL HepG2 Assay for human Octamer-Binding Transcription Factor (Oct) (AID 2282993); conditions: HepG2 Attagene cis-factorial Oct reporter, mRNA; actives raise or lower the signal
# Method in brief: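 Readout is reporter transcript level from RT-PCR with fluorescent primer extension and capillary electrophoresis, fitted in both directions against DMSO. Transfected HepG2 reporter units report endogenous factor activity after 24 h dosing.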
# [8] = BSK_3C_uPAR: BioMAP Diversity Plus: 3C Assay for Urokinase-type plasminogen activator receptor (uPAR) Biomarker Activity (AID 2282998); conditions: BioMAP 3C HUVEC, uPAR biomarker ELISA; actives raise or lower the signal
# Method in brief: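 Cell-surface uPAR on HUVEC (3C system) read by ELISA at 24 h post-treatment, with DMSO as baseline and fitting in both directions. Parallel cultures stained with SRB to flag overt cytotoxicity.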
# [9] = BSK_3C_VCAM1: BioMAP Diversity Plus: 3C Assay for Vascular cell adhesion molecule 1 (VCAM1) Biomarker Activity (AID 2282999); conditions: BioMAP 3C HUVEC, VCAM1 ELISA, cytokine-stimulated; actives raise or lower the signal
# Method in brief: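 Human umbilical vein endothelial cells (3C system), biomarker read by ELISA 24 h after dosing; bidirectional fit against DMSO baseline. Cytotoxicity tracked by SRB total-protein staining in parallel cultures at biomarker time.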
# [10] = BSK_3C_TissueFactor: BioMAP Diversity Plus: 3C Assay for Tissue Factor Biomarker Activity (AID 2282997); conditions: BioMAP 3C HUVEC, tissue factor biomarker readout; actives raise or lower the signal
# Method in brief: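 ELISA read-out of Tissue Factor levels on human umbilical vein endothelium collected 24 h after chemical dosing. Gain or loss of signal was fitted relative to DMSO.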
# Sequence of Myc proto-oncogene protein (Homo sapiens) (P01106 whole entry, looked up): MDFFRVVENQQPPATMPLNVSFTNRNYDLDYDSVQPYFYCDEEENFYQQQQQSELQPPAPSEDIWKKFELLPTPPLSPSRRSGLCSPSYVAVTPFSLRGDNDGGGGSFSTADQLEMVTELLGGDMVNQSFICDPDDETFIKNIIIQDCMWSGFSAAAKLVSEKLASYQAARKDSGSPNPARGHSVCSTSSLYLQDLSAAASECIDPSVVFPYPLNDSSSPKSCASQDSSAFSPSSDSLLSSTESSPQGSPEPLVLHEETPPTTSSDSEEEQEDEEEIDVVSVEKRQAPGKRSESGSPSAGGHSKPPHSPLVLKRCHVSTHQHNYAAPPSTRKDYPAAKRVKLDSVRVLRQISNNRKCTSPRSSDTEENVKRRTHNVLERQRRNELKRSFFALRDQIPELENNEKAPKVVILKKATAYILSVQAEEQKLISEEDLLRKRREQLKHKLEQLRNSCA
# Sequence of Cellular tumor antigen p53 (Homo sapiens) (P04637 whole entry, looked up): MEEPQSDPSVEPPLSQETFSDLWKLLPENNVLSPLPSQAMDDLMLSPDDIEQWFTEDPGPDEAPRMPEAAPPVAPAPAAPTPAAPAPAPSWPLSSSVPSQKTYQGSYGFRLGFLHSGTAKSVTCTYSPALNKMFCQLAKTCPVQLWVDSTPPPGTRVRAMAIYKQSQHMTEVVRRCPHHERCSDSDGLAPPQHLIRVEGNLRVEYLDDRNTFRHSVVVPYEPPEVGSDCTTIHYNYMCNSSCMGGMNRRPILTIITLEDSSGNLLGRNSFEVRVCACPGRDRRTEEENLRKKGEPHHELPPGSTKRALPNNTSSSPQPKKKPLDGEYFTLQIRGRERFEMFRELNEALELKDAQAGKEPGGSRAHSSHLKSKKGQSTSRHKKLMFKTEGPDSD
# Sequence of Nuclear respiratory factor 1 (Homo sapiens) (Q16656 whole entry, looked up): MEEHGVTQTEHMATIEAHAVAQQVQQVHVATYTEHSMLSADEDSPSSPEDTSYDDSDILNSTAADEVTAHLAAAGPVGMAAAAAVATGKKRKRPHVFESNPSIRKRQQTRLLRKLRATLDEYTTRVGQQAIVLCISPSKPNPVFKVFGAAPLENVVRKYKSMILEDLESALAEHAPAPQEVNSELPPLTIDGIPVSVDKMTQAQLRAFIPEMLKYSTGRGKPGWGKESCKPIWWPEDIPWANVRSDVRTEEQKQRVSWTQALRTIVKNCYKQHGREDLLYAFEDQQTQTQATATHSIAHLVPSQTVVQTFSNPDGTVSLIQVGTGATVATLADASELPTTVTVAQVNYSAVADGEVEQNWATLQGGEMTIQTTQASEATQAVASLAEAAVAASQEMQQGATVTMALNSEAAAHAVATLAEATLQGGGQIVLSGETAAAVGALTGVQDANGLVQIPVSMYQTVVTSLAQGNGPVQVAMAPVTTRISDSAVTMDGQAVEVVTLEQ
smiles,measurement,setting,value
NNS(=O)(=O)c1ccc(Oc2ccc(S(=O)(=O)NN)cc2)cc1,outcome,[1],inactive
same,outcome,[2],inactive
same,outcome,[3],inactive
same,outcome,[4],inactive
same,outcome,[5],inactive
same,outcome,[6],inactive
CC(C)c1cc(C(C)C)cc(C(C)C)c1,AC50,[1],174 µM (active)
same,AC50,[2],151 µM (active)
same,AC50,[3],161 µM (active)
same,AC50,[5],66.3 µM (active)
same,outcome,[7],inactive
same,outcome,[6],inactive
CCC(C)(O)CCCC(C)C (stereo unspecified),outcome,[1],inactive
same,outcome,[2],inactive
same,outcome,[3],inactive
same,outcome,[4],inactive
same,outcome,[5],inactive
same,outcome,[6],inactive
Cc1c(O)cccc1O,outcome,[1],inactive
same,outcome,[2],inactive
same,outcome,[3],inactive
same,outcome,[4],inactive
same,outcome,[5],inactive
same,outcome,[7],inactive
same,outcome,[8],inactive
same,outcome,[9],inactive
C=CCCCCCCCCOC(C)=O,outcome,[1],inactive
same,outcome,[2],inactive
same,outcome,[3],inactive
same,outcome,[5],inactive
same,outcome,[7],inactive
CCCCc1ccc(Cl)cc1,outcome,[1],inactive
same,outcome,[2],inactive
same,outcome,[3],inactive
same,outcome,[5],inactive
same,outcome,[7],inactive
same,outcome,[6],inactive
C=C(C)C1CC=C(C)C(OC(C)=O)C1 (stereo unspecified),outcome,[1],inactive
same,outcome,[2],inactive
same,outcome,[3],inactive
same,outcome,[5],inactive
same,outcome,[7],inactive
same,outcome,[6],inactive
COc1cc(C)ccc1O,outcome,[1],inactive
same,outcome,[2],inactive
same,outcome,[3],inactive
same,AC50,[5],17.4 µM (active)
same,outcome,[7],inactive
same,outcome,[6],inactive
C=CC(=O)OCCCCCCOC(=O)C=C,outcome,[1],inactive
same,outcome,[2],inactive
same,outcome,[3],inactive
same,AC50,[5],6.61 µM (active)
same,AC50,[7],26.2 µM (active)
same,AC50,[6],174 µM (active)
same,AC50,[10],3.97 µM (active)
same,AC50,[8],20 µM (active)
same,AC50,[9],10.4 µM (active)
CCCCCOC(=O)CCCCC,outcome,[1],inactive
same,outcome,[2],inactive
same,outcome,[3],inactive
same,outcome,[5],inactive
same,outcome,[7],inactive
same,outcome,[6],inactive
O=C(O)C(F)(F)C(F)(F)C(F)(F)C(F)(F)C(=O)O,outcome,[1],inactive
same,outcome,[2],inactive
same,outcome,[3],inactive
same,outcome,[5],inactive
same,outcome,[7],inactive
same,outcome,[6],inactive
same,outcome,[8],inactive
same,outcome,[9],inactive
CCCCCCCCC(CO)CCCCCC (stereo unspecified),AC50,[1],117 µM (active)
same,outcome,[2],inactive
same,AC50,[3],179 µM (active)
same,AC50,[5],81.3 µM (active)
same,outcome,[7],inactive
same,outcome,[8],inactive
same,outcome,[9],inactive
COC(=O)[C@H](Cc1ccccc1)NC(=O)[C@@H](N)CC(=O)O (H-Asp-Phe-OMe),outcome,[1],inactive
same,outcome,[2],inactive
same,outcome,[3],inactive
same,outcome,[5],inactive
same,outcome,[7],inactive
same,outcome,[6],inactive
C/C=C/C=C/CCCCCCCO,outcome,[1],inactive
same,outcome,[2],inactive
same,outcome,[3],inactive
same,AC50,[5],45.6 µM (active)
same,outcome,[7],inactive
same,outcome,[6],inactive
CC(C)c1cccc(C(C)C)c1N,outcome,[1],inactive
same,outcome,[2],inactive
same,outcome,[3],inactive
same,outcome,[5],inactive
same,outcome,[7],inactive
same,outcome,[6],inactive
same,outcome,[10],inactive
same,outcome,[8],inactive
same,outcome,[9],inactive
OCCCc1ccccc1,outcome,[1],inactive
same,outcome,[2],inactive
same,outcome,[3],inactive
same,outcome,[5],inactive
same,outcome,[7],inactive
same,outcome,[6],inactive
